In the library only some 2.8% were active in any assay of this set; here they are far more common.
a7 integrin act – activators of alpha7 integrin expression for muscular dystrophy | alpha7betagal myoblasts, beta-gal FDG fluorescence, 48 h | AID 624291 | Potency, µM (top dose mostly 38.3 µM), for the others: at the top dose activation, actives largely listed as activators | 350,000 compounds, 0.064% hits;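 also: potency is read from the fitted curve at half-maximal effect; 100% = response of the positive control SU9516; nearly all actives have a fitted effect of over 60% in size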
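Alpha7betagal+/- myoblasts (passage 13) were plated 16-24 hr, then exposed to compounds (1:260 dilution of DMSO stock) for 48 hours at 37C. After MPER lysis, β-galactosidase reporter activity was read as FDG fluorescence (ex 480/em 540) after 30 minutes.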
CBFb RUNX1 block – inhibitors of human CBF-beta and RUNX1 interaction. AlphaScreen CBFb-His/RUNX1-biotin binding, biochemical. Potency, µM (top dose mostly 59.8 µM), for the others: top-dose activity, negative = inhibition, most hits filed as inhibitors. Q01196+Q13951. AID 1477. 230,000 tested, under 10 active; also: % of control where 0% means no effect
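Inhibition was taken as any reduction in AlphaScreen signal from the CBF-beta–RUNX1 pair (His and biotin tags, 30 nM each), measured after compound (15 min) and bead (90 min) incubations at room temperature.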
MBNL1-CUG inh – MBNL1-poly(CUG) RNA binding inhibition; AID 2675; Q9NR56; Potency, µM (top dose mostly 57.5 µM), without a hit: at the top dose activity change, negative = inhibition, actives largely listed as inhibitors; TR-FRET MBNL1-His/biotin-(CUG)12 binding, 665/545 ratio; 280,000 compounds, 0.036% hits; active = well fitted inhibition curve with a large enough effect in the signal ratio, with a control signal flat, not every such curve was filed as active; inconclusive = small, poorly fitted or top-dose-only effect, or effect the other way, or a change in a side signal; inactive = no such curve, though single readings can be large or run the other way; the % refers to the signal ratio; also: potency is read from the fitted curve at half-maximal effect; % is scaled to controls: 0 for no effect and ±100 for the full control effect
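TR-FRET between His-tagged MBNL1 and biotin-(CUG)12 RNA, detected with Tb anti-His antibody (0.055 ng/ul) and streptavidin-XL665 (5 nM), 60 min at room temperature. Compounds titrated 92 nM to 58 uM; 665/545 nm ratio normalized to buffer and complex controls.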
PTHR1 ag – PTHR1 (human) receptor agonism | 410,000 compounds, 0.075% hits | HEK293 GP2 PTHR1 cells, GloSensor cAMP luminescence, 1 h | Potency, µM (series often up to 115 µM), inactives show top-dose activation, hits mostly activators | AID 743266; also: potency is read from the fitted curve at half-maximal effect; nearly all actives have a fitted effect of over 55% in size
Target sequence (Q03431 whole entry, looked up): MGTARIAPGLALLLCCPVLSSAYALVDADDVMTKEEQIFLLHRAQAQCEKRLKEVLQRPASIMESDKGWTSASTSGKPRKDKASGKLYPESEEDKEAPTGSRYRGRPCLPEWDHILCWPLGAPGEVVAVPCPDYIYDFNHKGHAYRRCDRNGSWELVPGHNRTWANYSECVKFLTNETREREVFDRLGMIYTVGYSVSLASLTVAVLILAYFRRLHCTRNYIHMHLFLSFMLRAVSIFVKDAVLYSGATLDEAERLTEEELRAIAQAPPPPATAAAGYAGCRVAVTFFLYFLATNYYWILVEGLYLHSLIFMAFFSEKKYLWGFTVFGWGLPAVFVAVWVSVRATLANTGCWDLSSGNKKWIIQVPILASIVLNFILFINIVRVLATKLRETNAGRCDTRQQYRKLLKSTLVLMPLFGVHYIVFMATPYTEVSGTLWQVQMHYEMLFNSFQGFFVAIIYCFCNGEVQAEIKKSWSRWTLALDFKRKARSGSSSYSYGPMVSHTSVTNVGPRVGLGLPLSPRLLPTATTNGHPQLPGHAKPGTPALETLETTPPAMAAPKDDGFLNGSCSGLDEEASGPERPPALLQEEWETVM
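HEK-293-derived GP2 cells expressing PTHR1 and a GloSensor cAMP reporter, 3,000/well, plated overnight, given luciferin plus IBMX (each 0.5 mM as added) for 1 h at 37 °C, then compound for 1 h at 37 °C. Luminescence was read after 15 min at room temperature.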
DRD3 antagonist – D3 dopamine receptor (human) antagonism; P35462; D3R cells, DiscoveRx beta-arrestin luminescence, antagonist mode; stronger effect = lower value; max response, negative = inhibition, %; 360,000 compounds, 2.5% hits; AID 652054; in the data active = max response below about -50%; inconclusive = no clear call, values can overlap the other calls; also: % is scaled to controls: 0 for no effect and ±100 for the full control effect
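Cells plated overnight at 1500 cells/well, then exposed to library compounds with dopamine controls for 90 minutes at 37 degrees C. DiscoveRx reagent added for 30–60 minutes at room temperature; luminescence read, quantitative HTS format.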
DRD3 agonist – activates the human D3 dopamine receptor | P35462 | D3R DiscoveRx beta-arrestin cells, luminescence, 90 min | max activation, % | 410,000 compounds, 0.58% hits | AID 652048; in the data active = max activation above about 30%; also: 0% is about no effect
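Agonist-mode cell screen: cells plated at 1500/well and incubated overnight at 37 °C, then exposed to library compounds for 90 min at 37 °C. Detection reagent was added for 30–60 min at room temperature, and luminescence was read.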
* = called active by the depositor; [ ] = another dose, or the depositor's remark. Unless noted, calls follow the shape of the dose curve; as a rule, active = well fitted curve in the direction sought with a large enough effect; inconclusive = small, poorly fitted or top-dose-only effect, or another doubt; inactive = no such curve, though single readings can be large; an effect the other way counts as inactive or inconclusive.

What do the screens show for `COc1ccc(-c2nnn(CC(=O)N(Cc3ccc(F)cc3)C(C(=O)NC3CCCC3)c3ccc(F)cc3)n2)cc1` (stereo not drawn)?
a7 integrin act: 28.7%; PTHR1 ag: 21.0%[57.5 µM]; DRD3 antagonist: -60.4*; DRD3 agonist: -10.7

Results for COc1ccc(Cl)cc1NS(=O)(=O)c1cccc(C(=O)NCC(c2ccco2)N(C)C)c1 (stereo not drawn) ?
a7 integrin act: -0.8%; MBNL1-CUG inh: -3.1%; PTHR1 ag: inactive; DRD3 antagonist: -81.8*; DRD3 agonist: -12.5

How did Cc1ccc(S(=O)(=O)ON=C2CCN(S(=O)(=O)c3ccccc3)CC2)cc1 do in these assays?
a7 integrin act: 60.6%; CBFb RUNX1 block: -3.4%; MBNL1-CUG inh: 2.3%; PTHR1 ag: inactive; DRD3 antagonist: -3.9; DRD3 agonist: 1.0

How did COC(=O)[C@]1(Sc2ccc(C)cc2)CC(=O)N[C@@H]1c1ccco1 do in these assays?
PTHR1 ag: 16.8%; DRD3 antagonist: -69.3*; DRD3 agonist: -8.3

What do the screens show for `CCc1ccc(S(=O)(=O)NC(=S)NC2CCCCC2)cc1`?
a7 integrin act: 31.9%; CBFb RUNX1 block: 8.5%; MBNL1-CUG inh: -3.1%; PTHR1 ag: -19.4%; DRD3 antagonist: -67.3*; DRD3 agonist: -4.6

Results for Cc1ccc(NC(=S)NNc2ncc(C(F)(F)F)cc2Cl)cc1 ?
a7 integrin act: -24.9%; CBFb RUNX1 block: -7.1%; MBNL1-CUG inh: 31.8%; PTHR1 ag: -30.9%; DRD3 antagonist: -68.4*; DRD3 agonist: -36.2

Results for CCCN1CCN(CCNC(=O)Nc2ccccc2Cl)CC1 ?
a7 integrin act: -33.8%; MBNL1-CUG inh: -5.3%; PTHR1 ag: -19.5%; DRD3 antagonist: -76.5*; DRD3 agonist: -18.4

What do the screens show for `CCCC(=O)O[C@]1(C(=O)COC(=O)CC)CC[C@H]2[C@@H]3CCC4=CC(=O)CC[C@]4(C)[C@H]3[C@@H](O)C[C@@]21C`?
DRD3 agonist: 0.7

Results for COC(=O)[C@@]1(Cc2ccccc2)[C@H]2c3cc(C(=O)N4CCCC4)n(Cc4ccc(OC)c(OC)c4)c3C[C@H]2CN1C(=O)c1ccccc1 ?
CBFb RUNX1 block: -23.5%

What do the screens show for `CCOC(=O)CCCc1ccc(/C(C)=N/NC(N)=S)cc1`?
a7 integrin act: -12.7%; CBFb RUNX1 block: 11.7%; MBNL1-CUG inh: inconclusive; PTHR1 ag: -18.7%; DRD3 antagonist: -28.1; DRD3 agonist: -24.2

How did CCOC(=O)C1=CN(Cc2cccc(F)c2)S(=O)(=O)N(CC)C1c1ccc(C(F)(F)F)cc1 (stereo not drawn) do in these assays?
a7 integrin act: 4.1%; PTHR1 ag: -35.1%; DRD3 antagonist: -55.5*; DRD3 agonist: -9.3

Results for COc1ccc(S(=O)(=O)N2CCC[C@H]2C(=O)N2CCC[C@H]2C(=O)NCc2ccc(F)cc2F)cc1C ?
PTHR1 ag: inactive; DRD3 antagonist: 5.1; DRD3 agonist: 2.7

What do the screens show for `CSc1ccc(CCNC(=O)C2CCCN(S(=O)(=O)N(C)c3ccc(F)cc3)C2)cc1` (stereo not drawn)?
PTHR1 ag: -40.2%; DRD3 agonist: 9.6

What do the screens show for `O=C(NC1CCCCC1)N1CCCCCC1`?
a7 integrin act: 0.0%; CBFb RUNX1 block: 3.8%; MBNL1-CUG inh: -2.6%; PTHR1 ag: inactive; DRD3 antagonist: -4.1; DRD3 agonist: -2.2

How did Cc1[nH]nc(C(=O)NN=Cc2ccccc2Cl)c1N=NN(C)C do in these assays?
a7 integrin act: -54.7%; PTHR1 ag: -33.9%; DRD3 antagonist: -80.7*; DRD3 agonist: -10.8

How did CCOC(=O)c1cccc(C2=CC(=O)C[C@H](c3ccc(OC)c(OC)c3)C2)c1 do in these assays?
a7 integrin act: -29.6%; PTHR1 ag: -54.8%; DRD3 antagonist: 88.1; DRD3 agonist: 51.8*

Results for FC(F)(F)c1ccc(-c2noc(CN3CCCN(C4CCCCC4)CC3)n2)cc1 ?
a7 integrin act: -53.2%; CBFb RUNX1 block: -6.4%; MBNL1-CUG inh: -10.3%; PTHR1 ag: -24.4%; DRD3 antagonist: 21.0; DRD3 agonist: 1.2

How did N#Cc1cccc(-c2csc(C(O)c3ccco3)n2)c1 (stereo not drawn) do in these assays?
PTHR1 ag: inconclusive; DRD3 antagonist: -25.3; DRD3 agonist: -5.8

How did O=[N+]([O-])c1ccc(/C=N/NC(=S)Nc2ccc(Cl)cc2Cl)s1 do in these assays?
a7 integrin act: -58.4%; CBFb RUNX1 block: -21.8%; MBNL1-CUG inh: inconclusive; PTHR1 ag: -14.1%; DRD3 antagonist: -56.3*; DRD3 agonist: -18.6

How did CCCCC1SC(N)=NC1=O (stereo not drawn) do in these assays?
a7 integrin act: 1.0%; PTHR1 ag: inactive; DRD3 antagonist: 19.9; DRD3 agonist: 10.4

How did CC[C@]1(c2ccccc2)NC(=O)N(C)C1=O do in these assays?
CBFb RUNX1 block: -17.0%[21.7 µM]

How did C=CCc1ccccc1OCC(O)CNC(C)C (stereo not drawn) do in these assays?
CBFb RUNX1 block: 9.2%; MBNL1-CUG inh: -25.3%; PTHR1 ag: -40.8%; DRD3 antagonist: -60.1*; DRD3 agonist: -57.5

How did CCCS/C(N)=N/N=C/c1cc(C)ccc1O do in these assays?
a7 integrin act: 7.8%; CBFb RUNX1 block: -0.5%; MBNL1-CUG inh: 2.3%; PTHR1 ag: -24.1%[57.5 µM]; DRD3 antagonist: -21.8; DRD3 agonist: -10.5

How did S=c1[nH]nc(-c2n[nH]c3c2CCC3)n1/N=C/C=C/c1ccccc1 do in these assays?
a7 integrin act: -52.0%; CBFb RUNX1 block: -5.2%; MBNL1-CUG inh: 9.4%; PTHR1 ag: -3.8%; DRD3 antagonist: -115.2*; DRD3 agonist: -6.1

What do the screens show for `Nc1[nH]c(C(=O)c2ccccc2)c(-c2ccncc2)c1C(=O)NC1CC1`?
PTHR1 ag: 14.6%; DRD3 antagonist: 0.0; DRD3 agonist: -9.3

What do the screens show for `CNc1cncc(-c2cc(C)c(O)c(C)c2)n1`?
PTHR1 ag: inactive; DRD3 antagonist: -3.5; DRD3 agonist: 76.4*

What do the screens show for `Nc1ncnc2c1ncn2[C@@H]1O[C@H](CCC(=O)NCc2ccccc2)[C@@H](O)[C@H]1O`?
PTHR1 ag: -19.7%; DRD3 antagonist: -93.2*; DRD3 agonist: -10.0

Source: PubChem BioAssay
